Laboratory results: the supplement of paper PMC8728848
Many of the other results were omitted from the sample, so the strongest signals are more common in it than they were.

Assays:
Assay in all cases: glycan array binding signal (z-score within array); higher = stronger binding
Conditions in all cases: glycan notation: IUPAC condensed, linker removed
[1] = biological target: Fuc(a1-2)Gal(b1-3)GlcNAc(b1-3)Gal(b1-4)Glc
How it was run: (§1)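 From the Consortium for Functional Glycomics database, 3228 arrays were curated, keeping only those whose protein sequence was available. Binding is given as a within-array Z-score averaged across arrays sharing a protein sequence and across linkers. Negative Z-scores can be read as non-binding.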

[2] = biological target: Fuc(a1-2)Gal(b1-4)GlcNAc(b1-3)Gal(b1-4)GlcNAc(b1-3)Gal(b1-4)GlcNAc
How it was run: as §1

[3] = biological target: Fuc(a1-2)Gal(b1-4)GlcNAc6S
How it was run: as §1

[4] = biological target: Fuc(a1-2)Gal(b1-4)[Fuc(a1-3)]GlcNAc
How it was run: as §1

[5] = biological target: Fuc(a1-2)Gal(b1-4)[Fuc(a1-3)]GlcNAc(b1-3)Gal(b1-4)[Fuc(a1-3)]GlcNAc(b1-3)Gal(b1-4)[Fuc(a1-3)]GlcNAc
How it was run: as §1

[6] = biological target: Fuc(a1-2)Gal6S(b1-4)Glc6S
How it was run: as §1

[7] = biological target: Fuc(a1-2)[GalNAc(a1-3)]Gal(b1-4)Glc
How it was run: as §1

[8] = biological target: Fuc(a1-3)[Gal(b1-4)]GlcNAc6S
How it was run: as §1

[9] = biological target: Fuc(a1-3)[Gal3S(b1-4)]GlcNAc6S
How it was run: as §1

Gal(a1-6)Glc = biological target: Gal(a1-6)Glc
How it was run: as §1

[10] = biological target: Gal(b1-4)GlcNAc(b1-3)Gal(b1-4)GlcNAc(b1-3)Gal(b1-4)GlcNAc
How it was run: as §1

Gal3S(b1-3)GalNAc = biological target: Gal3S(b1-3)GalNAc
How it was run: as §1

Gal3S6S(b1-4)GlcNAc6S = biological target: Gal3S6S(b1-4)GlcNAc6S
How it was run: as §1

Gal4S6S(b1-4)GlcNAc = biological target: Gal4S6S(b1-4)GlcNAc
How it was run: as §1

GalNAc(a1-3)GalNAc = biological target: GalNAc(a1-3)GalNAc
How it was run: as §1

GlcA(b1-3)GlcNAc = biological target: GlcA(b1-3)GlcNAc
How it was run: as §1

Kdn(a2-3)Gal(b1-3)GlcNAc = biological target: Kdn(a2-3)Gal(b1-3)GlcNAc
How it was run: as §1

[11] = biological target: Man(a1-2)Man(a1-2)Man(a1-3)Man
How it was run: as §1

[12] = biological target: Neu5Ac(a2-3)Gal(b1-3)[Fuc(a1-4)]GlcNAc
How it was run: as §1

Neu5Ac(a2-3)Gal(b1-4)Glc = biological target: Neu5Ac(a2-3)Gal(b1-4)Glc
How it was run: as §1

[13] = biological target: Neu5Ac(a2-3)Gal(b1-4)GlcNAc(b1-2)Man(a1-3)[Neu5Ac(a2-6)Gal(b1-4)GlcNAc(b1-2)Man(a1-6)]Man(b1-4)GlcNAc(b1-4)GlcNAc
How it was run: as §1

[14] = biological target: Neu5Ac(a2-3)Gal(b1-4)GlcNAc(b1-3)Gal(b1-3)GlcNAc
How it was run: as §1

[15] = biological target: Neu5Ac(a2-3)Gal(b1-4)[Fuc(a1-3)]GlcNAc(b1-3)Gal(b1-4)[Fuc(a1-3)]GlcNAc(b1-3)Gal(b1-4)[Fuc(a1-3)]GlcNAc
How it was run: as §1

[16] = biological target: Neu5Ac(a2-6)Gal(b1-4)GlcNAc6S
How it was run: as §1

Neu5Ac(b2-6)GalNAc = biological target: Neu5Ac(b2-6)GalNAc
How it was run: as §1

[17] = biological target: Neu5Gc(a2-3)Gal(b1-3)[Fuc(a1-4)]GlcNAc
How it was run: as §1

Neu5Gc(a2-3)Gal(b1-4)Glc = biological target: Neu5Gc(a2-3)Gal(b1-4)Glc
How it was run: as §1

[18] = biological target: Fuc(a1-2)Gal(b1-4)GlcNAc(b1-2)Man(a1-6)[Gal(b1-4)GlcNAc(b1-2)Man(a1-3)]Man(b1-4)GlcNAc(b1-4)GlcNAc
How it was run: as §1

[19] = biological target: Fuc(a1-2)Gal6S(b1-4)GlcNAc
How it was run: as §1

[20] = biological target: Fuc(a1-3)[Gal(b1-4)]GlcNAc
How it was run: as §1

Gal(a1-3)Gal(b1-4)Glc = biological target: Gal(a1-3)Gal(b1-4)Glc
How it was run: as §1

Gal(b1-3)GalNAc = biological target: Gal(b1-3)GalNAc
How it was run: as §1

[21] = biological target: Gal(b1-3)GlcNAc(b1-3)Gal(b1-4)Glc
How it was run: as §1

[22] = biological target: Gal(b1-4)GlcNAc(b1-3)Gal(b1-4)Glc
How it was run: as §1

GlcA(b1-3)Gal = biological target: GlcA(b1-3)Gal
How it was run: as §1

[23] = biological target: GlcNAc(b1-3)[GlcNAc(b1-6)]Gal(b1-4)GlcNAc
How it was run: as §1

[24] = biological target: GlcNAc(b1-4)GlcNAc(b1-4)GlcNAc(b1-4)GlcNAc(b1-4)GlcNAc(b1-4)GlcNAc
How it was run: as §1

Man(a1-3)[Man(a1-6)]Man = biological target: Man(a1-3)[Man(a1-6)]Man
How it was run: as §1

Man(b1-4)GlcNAc = biological target: Man(b1-4)GlcNAc
How it was run: as §1

[25] = biological target: Neu5Ac(a2-3)Gal(b1-4)[Fuc(a1-3)]GlcNAc(b1-6)[Gal(b1-3)]GalNAc
How it was run: as §1

[26] = biological target: Neu5Ac(a2-6)Gal(b1-4)GlcNAc(b1-2)Man(a1-6)[GlcNAc(b1-2)Man(a1-3)]Man(b1-4)GlcNAc(b1-4)GlcNAc
How it was run: as §1

B1: CLC (Homo sapiens), Q9UBD9 (protein)
chain: MDLRAGDSWGMLACLCTVLWHLPAVPALNRTGDPGPGPSIQKTYDLTRYLEHQLRSLAGTYLNYLGPPFNEPDFNPPRLGAETLPRATVDLEVWRSLNDKLRLTQNYEAYSHLLCYLRGLNRQAATAELRRSLAHFCTSLQGLLGSIAGVMAALGYPLPQPLPGTEPTWTPGPAHSDFLQKMDDFWLLKELQTWLWRSAKDFNRLKKKMQPPAAAVTLHLGAHGF
- glycan array binding signal (z-score) [1]: -0.218
- glycan array binding signal (z-score) [2]: -0.886
- glycan array binding signal (z-score) [3]: -0.106
- glycan array binding signal (z-score) [4]: -0.557
- glycan array binding signal (z-score) [5]: 0.011
- glycan array binding signal (z-score) [6]: 2.23
- glycan array binding signal (z-score) [7]: 1.52
- glycan array binding signal (z-score) [8]: -0.923
- glycan array binding signal (z-score) [9]: 2.72
- glycan array binding signal (z-score) (Gal(a1-6)Glc): -0.312
- glycan array binding signal (z-score) [10]: -0.565
- glycan array binding signal (z-score) (Gal3S(b1-3)GalNAc): -0.144
- glycan array binding signal (z-score) (Gal3S6S(b1-4)GlcNAc6S): 11.1
- glycan array binding signal (z-score) (Gal4S6S(b1-4)GlcNAc): 2.49
- glycan array binding signal (z-score) (GalNAc(a1-3)GalNAc): 0.257
- glycan array binding signal (z-score) (GlcA(b1-3)GlcNAc): 0.215
- glycan array binding signal (z-score) (Kdn(a2-3)Gal(b1-3)GlcNAc): -0.192
- glycan array binding signal (z-score) [11]: 0.263
- glycan array binding signal (z-score) [12]: -0.63
- glycan array binding signal (z-score) (Neu5Ac(a2-3)Gal(b1-4)Glc): 0.101
- glycan array binding signal (z-score) [13]: 0.098
- glycan array binding signal (z-score) [14]: 0.852
- glycan array binding signal (z-score) [15]: -0.485
- glycan array binding signal (z-score) [16]: -0.346
- glycan array binding signal (z-score) (Neu5Ac(b2-6)GalNAc): -0.297
- glycan array binding signal (z-score) [17]: -0.279
- glycan array binding signal (z-score) (Neu5Gc(a2-3)Gal(b1-4)Glc): 2.45

B2: TbCVNHOa (Tuber borchii), Q5MK11 (protein)
chain: MSYADSSRNAVLTNGGRTLRAECRNADGNWVTSELDLDTCIGNPNGFLGWGMQNFSHSSEDIKLEEGGRKLTCRPKTVDGGFRERQGIDLNRIQNVNGRLVFQ
- glycan array binding signal (z-score) [1]: 1.94
- glycan array binding signal (z-score) [18]: -0.642
- glycan array binding signal (z-score) [2]: -0.116
- glycan array binding signal (z-score) [3]: 0.067
- glycan array binding signal (z-score) [19]: 0.327
- glycan array binding signal (z-score) [20]: -0.024
- glycan array binding signal (z-score) (Gal(a1-3)Gal(b1-4)Glc): 1.45
- glycan array binding signal (z-score) (Gal(b1-3)GalNAc): -0.24
- glycan array binding signal (z-score) [21]: 2.76
- glycan array binding signal (z-score) [22]: 1.38
- glycan array binding signal (z-score) (GlcA(b1-3)Gal): -0.018
- glycan array binding signal (z-score) [23]: 0.219
- glycan array binding signal (z-score) [24]: -0.762
- glycan array binding signal (z-score) [11]: 5.14
- glycan array binding signal (z-score) (Man(a1-3)[Man(a1-6)]Man): -0.273
- glycan array binding signal (z-score) (Man(b1-4)GlcNAc): -0.533
- glycan array binding signal (z-score) [25]: 0.487
- glycan array binding signal (z-score) [26]: -0.034
